# Source: PubChem BioAssay AID651899 (Broad Institute, 2012)
# Potency and affinity values are given separately. Calls of active or inactive are those of the source. A call without a number means that no potency is given here. No rule for the calls is given here.
# Assay: cytotoxicity in HEK293 cells, dose response, cytotoxicity control, cell-based, plate reader, cherry-pick (AID 651899);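 also: cells exposed to compound for 48 hours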
# Conditions: series mostly up to 26 µM
row,SMILES,outcome
1,C/C=C/c1ccc2c(c1)O[C@@H](CN(C)C(=O)Cc1cccnc1)[C@H](C)CN([C@H](C)CO)S2(=O)=O,inactive
2,COC(=O)C[C@@H]1C[C@@H]2c3cc(NC(=O)c4cccnc4)ccc3O[C@@H]2[C@@H](CO)O1,inactive
3,CCN(CC)S(=O)(=O)c1ccc(NC(=O)c2ccc(Cl)nc2)cc1,inactive
4,Cc1nn(CCC(=O)O)c2nc(-c3cccnc3)cc(C(F)(F)F)c12,inactive
5,COCCNC(=O)C[C@H]1CC[C@@H]2[C@@H](COc3ccc(NC(=O)Nc4cccc(F)c4)cc3C(=O)N2C)O1,inactive
6,COc1ccc(CCN(C)c2ccc(C(N)=O)cc2[N+](=O)[O-])cc1OC,inactive
7,O=C(c1ccncc1)N1CC[C@@H]2[C@H]1c1cc(Br)ccc1N[C@@H]2CO,inactive
8,CN1c2ccc(-c3ccccc3)cc2[C@H]2[C@H](CCN2C(=O)Cc2ccccn2)[C@H]1CO,inactive
9,Cc1cc(C)n(-c2ccc(C(=O)Nc3ccc4c(c3)OCO4)cc2)n1,inactive
10,CN1CCN(c2ncnc3c2[nH]c2ccc(F)cc23)CC1,inactive
11,O=C(Nc1ccc2nccnc2c1)c1cnccn1,inactive
12,Cc1ccc(-c2nn(CCC(=O)Nc3cccnc3)c(=O)c3ccccc23)cc1,inactive
13,CC(Oc1ccc2ccc(=O)oc2c1)C(=O)N1CCOCC1 (stereo unspecified),inactive
14,COC(=O)C[C@@H]1CC[C@@H]2[C@H](COC[C@@H](O)CN2C(=O)Nc2cccc(F)c2)O1,inactive
15,Cc1nc2sc(C(c3ccc(Cl)cc3)N3CCN(c4ccccc4F)CC3)c(O)n2n1 (stereo unspecified),inactive
16,CCC(CO)Oc1cc(NC(=O)c2cccc(F)c2)c2ncn(C(C)C)c2c1 (stereo unspecified),inactive
17,CC1CCCN(c2ccc(C(=O)Nc3cccnc3)cc2[N+](=O)[O-])C1 (stereo unspecified),inactive
18,O=C1CCCc2c1cc(C(=O)NCc1ccco1)c(=O)n2-c1ccc(Cl)cc1,inactive

row,SMILES,outcome
1,CCOC(=O)c1ccc2c(c1)nc(SCc1cn3ccsc3n1)n2CC,inactive
2,CC(C)n1c(N2CCN(C(=O)c3cccs3)CC2)nc2ccccc21,inactive
3,CC(=O)c1ccc(C(=O)N2CCCC(Nc3ccccc3)C2)s1 (stereo unspecified),inactive
4,CC1=C(C#N)C(c2cccnc2)C2=C(CC(c3ccc(Cl)cc3)CC2=O)N1 (stereo unspecified),inactive
5,CC(Oc1cc2oc(=O)c3c(c2cc1Cl)CCC3)C(=O)NCc1cccnc1 (stereo unspecified),inactive
6,CCN(CC)CCNC(=O)c1cn(CC)c2ccc(S(=O)(=O)N3CCc4ccccc4C3)cc2c1=O,inactive
7,O=C(CSc1nncs1)N1c2ccccc2Sc2ccccc21,inactive
8,COc1ccc(Nc2c(-c3ccc(OC)cc3)nc3cnccn23)cc1,inactive
9,O=C(CSc1nc2c(c(=O)n1-c1ccccc1)SCC2)N1CCOCC1,inactive
10,O=C(Nc1ccc(N2CCOCC2)c(Cl)c1)c1cccnc1,inactive
11,COc1ccc(NC(=O)c2ccc(-n3cncn3)c([N+](=O)[O-])c2)cc1OC,inactive
12,Cc1c(OC(C)C(=O)NCc2ccccn2)ccc2c3c(c(=O)oc12)CCC3 (stereo unspecified),inactive
13,CCc1nn(CCCC(=O)N(C)Cc2ccccc2)c(=O)c2cc3occc3n12,inactive
14,CC(=O)c1ccc(NC(=O)COC(=O)Cc2ccsc2)cc1,inactive
15,Cc1ccc(NC(=O)CSc2nc(=O)n(CCCN3CCOCC3)c3c2CCCC3)cc1F,inactive
16,COCCNC(=O)C[C@H]1CC[C@@H]2[C@H](COc3ccc(NC(=O)Nc4cccc(F)c4)cc3C(=O)N2C)O1,inactive
17,Cc1nc2nc(SCC(=O)NCc3ccco3)nn2c(C)c1Cc1ccccc1,inactive
18,CN1c2ccc(-c3cccc(F)c3)cc2[C@H]2[C@H](CCN2C(=O)C2CC2)[C@H]1CO,inactive
